Calls of active or inactive are those of the source. Rule for the calls: active = hit-call score of the fitted dose curve at least 0.9, where 1 is the maximum; inactive = score below 0.9.
Legend:
[1] = ATG_CRE_CIS: Attagene CIS-FACTORIAL HepG2 Assay for human cAMP Responsive Element (CRE) binding protein 3 (AID 2282926); settings: HepG2 CRE cis-reporter, Attagene multiplexed mRNA; actives raise or lower the signal
Outline: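 Readout: fluorescently labelled reporter transcripts resolved by capillary electrophoresis after RT-PCR, taken 24 h post-dosing in transfected HepG2. Endogenous transcription factor activity drives each cis-element reporter; gain or loss of signal fitted relative to DMSO control.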

[2] = target: CCAAT/enhancer-binding protein beta (Homo sapiens) (UniProt P17676); experiment: ATG_C_EBP_CIS: Attagene CIS-FACTORIAL HepG2 Assay for human CCAAT/Enhancer Binding Protein (C/EBP) beta (AID 2282927); settings: HepG2 Attagene cis-factorial transcription factor reporter; actives raise or lower the signal
Outline: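 Chemical-treated HepG2 cells (24 h) bearing cis-regulated reporter constructs were processed for total RNA, then reverse transcription, PCR amplification, fluorescent primer extension and fragment analysis; gain- and loss-of-signal were fitted against DMSO.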

[3] = ATG_CMV_CIS: Attagene CIS-FACTORIAL HepG2 Assay for human CMV (Internal Marker) (AID 2282928); settings: HepG2 CMV promoter reporter, transcription factor profiling; actives raise or lower the signal;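 note: endpoint acts as a background internal control marker rather than a target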
Outline: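 24 h chemical treatment, HepG2 with transient multi-reporter transfection; RNA → oligo(dT) RT → PCR → 6-FAM extension → HpaI digest → CE fluorescence. Bidirectional fit, DMSO negative control.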

[4] = ATG_DR4_LXR_CIS: Attagene CIS-FACTORIAL HepG2 Assay for human Liver X Receptor (LXR), DR4 submotif (AID 2282929); settings: HepG2 Attagene DR4 cis-reporter, mRNA transcription; actives raise or lower the signal
Outline: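 DR4 cis-reporter in HepG2, 24 h exposure. Detection: RT-PCR, 6-FAM labelling, CE fragment analysis. Endpoint fitted bidirectionally, DMSO = baseline.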

[5] = target: Aryl hydrocarbon receptor (Homo sapiens) (UniProt P35869); experiment: ATG_Ahr_CIS: Attagene CIS-FACTORIAL HepG2 Assay for human Aryl Hydrocarbon Receptor (Ahr) (AID 2282930); settings: HepG2 AhR cis-factorial reporter transcription; actives raise or lower the signal
Outline: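 Following 24 h of chemical dosing, transfected HepG2 liver cells with cis-driven reporter units were lysed for RNA; reporter mRNA was quantified via RT-PCR and capillary electrophoresis, and responses fitted bidirectionally from DMSO.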

[6] = ATG_AP_1_CIS: Attagene CIS-FACTORIAL HepG2 Assay for human Activator Protein 1 (AP-1) (AID 2282931); settings: HepG2 Attagene cis-factorial AP-1 reporter mRNA; actives raise or lower the signal
Outline: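 Cis-regulated reporter units transiently expressed in HepG2 report endogenous transcription-factor activity. Signal: reporter mRNA at 24 h, via RT-PCR and fluorescent capillary electrophoresis. Endpoint derived by bidirectional fitting, DMSO as negative control.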

[7] = ATG_AP_2_CIS: Attagene CIS-FACTORIAL HepG2 Assay for human Activator Protein 2 (AP-2) (AID 2282932); settings: HepG2 AP-2 cis-reporter, Attagene transcription factor profiling; actives raise or lower the signal
Outline: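 Cells (HepG2) transfected with promoter-driven reporter constructs, treated 24 h. Total RNA reverse-transcribed, reporter cDNA PCR-amplified, FAM-labelled by primer extension, digested, resolved by capillary electrophoresis. Activity fitted both directions versus DMSO.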

[8] = ATG_BRE_CIS: Attagene CIS-FACTORIAL HepG2 Assay for human Bone Morphogenetic Protein (BMP) Response Element (BRE) (AID 2282933); settings: HepG2 BMP response element reporter, Attagene transcription factor profiling; actives raise or lower the signal
Outline: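 Endogenous transcription factor activity at a BMP response element was monitored in transfected HepG2 cells 24 h after dosing. Fluorescent RT-PCR products were resolved by capillary electrophoresis, and activity was fitted in both directions versus DMSO.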

[9] = target: Transcription factor E2F1 (Homo sapiens) (UniProt Q01094); experiment: ATG_E2F_CIS: Attagene CIS-FACTORIAL HepG2 Assay for human E2F Transcription Factor 1 (AID 2282935); settings: HepG2 Attagene cis-reporter, E2F reporter RNA transcripts; actives raise or lower the signal
Outline: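 First, HepG2 cells were transfected with reporter transcription units. Next, they were dosed for 24 h. Then RNA was isolated, converted to cDNA, PCR-amplified, FAM-labeled, HpaI-digested and analyzed by capillary electrophoresis.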

[10] = ATG_M_61_CIS: Attagene CIS-FACTORIAL HepG2 Assay for M61 Transcription Factor (Internal Marker) (AID 2282937); settings: HepG2 Attagene CIS-FACTORIAL M61 internal marker reporter; actives raise or lower the signal
Outline: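 Background-control endpoint: HepG2 cells with cis-regulated reporter constructs, 24 h exposure, reporter mRNA detected via fluorescent primer extension and capillary electrophoresis; values from bidirectional fitting with DMSO baseline.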

[11] = ATG_EGR_CIS: Attagene CIS-FACTORIAL HepG2 Assay for human Early Growth Response 1 (EGR1) (AID 2282938); settings: HepG2 Attagene CIS-FACTORIAL EGR reporter mRNA; actives raise or lower the signal
Outline: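 Endpoint derived by bidirectional fitting versus DMSO vehicle. Method: cis-promoter reporter units transfected into HepG2, 24 h dosing, RNA isolation, RT-PCR with 6-FAM primer extension and HpaI digestion, then capillary electrophoresis fluorescence detection.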

[12] = ATG_ERE_CIS: Attagene CIS-FACTORIAL HepG2 Assay for Estrogen Response Element (ERE) (AID 2282940); settings: HepG2 ERE cis-reporter, Attagene RNA transcript; actives raise or lower the signal
Outline: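 Cells used were human hepatoma HepG2, transfected with multiple reporter transcription units under cis-regulatory promoters. Reporter mRNA, read 24 h post-dosing via fluorescent RT-PCR products on capillary electrophoresis, was fitted bidirectionally relative to DMSO.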

[13] = ATG_Ets_CIS: Attagene CIS-FACTORIAL HepG2 Assay for human Erythroblast Transformation Specific (ETS) (AID 2282941); settings: HepG2 ETS cis-reporter transcription, actives raise or lower the signal
Outline: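 Cis-regulated reporter mRNA induction in HepG2 (transient transfection), 24 h exposure, RT-PCR plus capillary electrophoresis detection; DMSO serves as negative control and baseline.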

[14] = ATG_FoxO_CIS: Attagene CIS-FACTORIAL HepG2 Assay for human Forkhead box O (FoxO) (AID 2282943); settings: HepG2 Attagene cis-reporter, FoxO element, mRNA; actives raise or lower the signal
Outline: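 24 h chemical exposure, HepG2 with transient cis-MRTU transfection. RNA extraction, oligo(dT) RT, reporter-specific PCR, primer-extension labelling, HpaI digestion, CE fragment analysis; bidirectional fit, DMSO baseline.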

[15] = ATG_GATA_CIS: Attagene CIS-FACTORIAL HepG2 Assay for human GATA Binding Protein (AID 2282944); settings: HepG2 GATA cis-element reporter, Attagene multiplex mRNA; actives raise or lower the signal
Outline: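 Endogenous transcription factor activity was captured through cis-promoter-driven reporters in transfected HepG2 cells. After 24 h exposure, reporter transcripts were quantified by RT-PCR with fluorescent capillary electrophoresis, and responses fitted both directions against DMSO.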

[16] = ATG_GLI_CIS: Attagene CIS-FACTORIAL HepG2 Assay for human Zinc Finger Protein GLI1 (AID 2282945); settings: HepG2, Attagene cis-factorial reporter mRNA, GLI element; actives raise or lower the signal
Outline: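 HepG2 cells transiently transfected with cis-promoter multiplexed reporter units report endogenous transcription factor activity. After 24 h chemical exposure, reporter mRNA was quantified by RT-PCR, 6-FAM labelling, HpaI digestion and capillary electrophoresis, with bidirectional fitting against DMSO.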

[17] = target: Retinoic acid receptor alpha (Homo sapiens) (UniProt P10276); experiment: ATG_DR5_RAR_CIS: Attagene CIS-FACTORIAL HepG2 Assay for human Retinoic Acid Receptor Alpha (RARE), DR5 submotif (AID 2282934); settings: HepG2 Attagene cis-factorial RARE DR5 reporter, mRNA; actives raise or lower the signal
Outline: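 Transfected HepG2 reporter cells are exposed to chemicals for 24 h. Then RNA is extracted and the DR5 element reporter transcript is measured by RT-PCR and capillary electrophoresis, with bidirectional curve fitting relative to DMSO.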

[18] = ATG_E_Box_CIS: Attagene CIS-FACTORIAL HepG2 Assay for human Enhancer Box (E-box) (AID 2282936); settings: HepG2 E-box cis-reporter transcription, actives raise or lower the signal
Outline: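 Endogenous transcription factor activity was sensed in human HepG2 liver cells through transfected cis-promoter reporter units. After 24 h of dosing, total RNA was reverse-transcribed and reporter cDNA resolved by capillary electrophoresis.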

[19] = ATG_M_19_CIS: Attagene CIS-FACTORIAL HepG2 Assay for M19 Transcription Factor (Internal Marker) (AID 2282939); settings: HepG2 Attagene CIS-FACTORIAL M19 internal marker reporter; actives raise or lower the signal
Outline: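 Background-control endpoint from a multiplexed HepG2 reporter panel. Cells carrying cis-regulated reporter constructs are treated 24 h, then reporter transcripts are amplified, fluorescently labelled and sized by capillary electrophoresis. DMSO defines baseline.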

[20] = target: Hepatocyte nuclear factor 3-beta (Homo sapiens) (UniProt Q9Y261); experiment: ATG_FoxA2_CIS: Attagene CIS-FACTORIAL HepG2 Assay for human Forkhead box A2 (FOXA2) (AID 2282942); settings: HepG2 cis-reporter transcription factor activity, 24 h; actives raise or lower the signal
Outline: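 Measured: reporter mRNA induction or loss in HepG2 transiently carrying multiple cis-regulated reporter units, 24 h after dosing. Quantified by RT-PCR plus capillary electrophoresis, normalised to DMSO.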

Measured: AC50

Chain of Transcription factor E2F1 (Homo sapiens) (Q01094 whole entry, looked up): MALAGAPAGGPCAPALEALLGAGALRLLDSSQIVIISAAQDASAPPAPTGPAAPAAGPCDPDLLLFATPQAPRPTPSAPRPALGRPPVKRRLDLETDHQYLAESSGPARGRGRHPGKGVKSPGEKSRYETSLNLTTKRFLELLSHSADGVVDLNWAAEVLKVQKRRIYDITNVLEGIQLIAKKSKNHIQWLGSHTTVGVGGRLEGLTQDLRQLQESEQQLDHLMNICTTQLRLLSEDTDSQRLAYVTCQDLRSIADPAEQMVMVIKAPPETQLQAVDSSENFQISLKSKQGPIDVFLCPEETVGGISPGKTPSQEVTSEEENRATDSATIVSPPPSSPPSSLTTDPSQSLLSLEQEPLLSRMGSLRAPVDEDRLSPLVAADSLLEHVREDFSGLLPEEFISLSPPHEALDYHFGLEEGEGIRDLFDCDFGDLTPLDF
Chain of CCAAT/enhancer-binding protein beta (Homo sapiens) (P17676 whole entry, looked up, the tested form may be a part): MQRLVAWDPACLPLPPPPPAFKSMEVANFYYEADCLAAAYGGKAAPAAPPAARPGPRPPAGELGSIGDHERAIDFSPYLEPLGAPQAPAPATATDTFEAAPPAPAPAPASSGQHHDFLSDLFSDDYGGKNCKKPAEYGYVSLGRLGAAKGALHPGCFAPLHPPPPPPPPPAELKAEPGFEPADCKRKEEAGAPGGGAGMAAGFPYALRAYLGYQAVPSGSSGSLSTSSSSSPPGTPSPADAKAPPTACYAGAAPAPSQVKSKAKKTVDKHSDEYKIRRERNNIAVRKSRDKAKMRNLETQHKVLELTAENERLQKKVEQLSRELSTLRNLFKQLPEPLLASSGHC
Chain of Aryl hydrocarbon receptor (Homo sapiens) (P35869 whole entry, looked up): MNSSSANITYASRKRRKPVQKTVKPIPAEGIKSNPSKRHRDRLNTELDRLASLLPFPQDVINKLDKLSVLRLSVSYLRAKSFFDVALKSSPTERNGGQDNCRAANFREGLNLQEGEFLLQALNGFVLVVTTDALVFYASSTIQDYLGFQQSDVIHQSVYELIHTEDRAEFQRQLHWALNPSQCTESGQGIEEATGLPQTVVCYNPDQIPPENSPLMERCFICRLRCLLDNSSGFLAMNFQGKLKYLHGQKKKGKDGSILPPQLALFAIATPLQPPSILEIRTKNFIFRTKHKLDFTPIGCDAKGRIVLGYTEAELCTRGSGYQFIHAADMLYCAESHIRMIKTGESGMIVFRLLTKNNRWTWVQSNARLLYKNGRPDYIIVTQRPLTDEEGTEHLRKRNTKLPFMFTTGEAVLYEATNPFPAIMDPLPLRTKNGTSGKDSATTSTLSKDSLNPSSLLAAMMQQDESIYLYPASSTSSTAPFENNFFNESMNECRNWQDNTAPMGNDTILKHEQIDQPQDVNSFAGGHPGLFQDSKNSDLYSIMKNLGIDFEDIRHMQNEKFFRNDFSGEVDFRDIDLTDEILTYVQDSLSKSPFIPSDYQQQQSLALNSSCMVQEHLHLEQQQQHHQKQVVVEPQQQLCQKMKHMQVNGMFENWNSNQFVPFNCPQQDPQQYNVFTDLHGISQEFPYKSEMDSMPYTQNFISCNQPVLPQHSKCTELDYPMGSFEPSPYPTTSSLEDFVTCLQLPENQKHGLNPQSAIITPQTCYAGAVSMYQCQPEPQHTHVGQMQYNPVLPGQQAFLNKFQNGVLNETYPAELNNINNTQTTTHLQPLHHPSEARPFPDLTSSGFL
Chain of Hepatocyte nuclear factor 3-beta (Homo sapiens) (Q9Y261 whole entry, looked up): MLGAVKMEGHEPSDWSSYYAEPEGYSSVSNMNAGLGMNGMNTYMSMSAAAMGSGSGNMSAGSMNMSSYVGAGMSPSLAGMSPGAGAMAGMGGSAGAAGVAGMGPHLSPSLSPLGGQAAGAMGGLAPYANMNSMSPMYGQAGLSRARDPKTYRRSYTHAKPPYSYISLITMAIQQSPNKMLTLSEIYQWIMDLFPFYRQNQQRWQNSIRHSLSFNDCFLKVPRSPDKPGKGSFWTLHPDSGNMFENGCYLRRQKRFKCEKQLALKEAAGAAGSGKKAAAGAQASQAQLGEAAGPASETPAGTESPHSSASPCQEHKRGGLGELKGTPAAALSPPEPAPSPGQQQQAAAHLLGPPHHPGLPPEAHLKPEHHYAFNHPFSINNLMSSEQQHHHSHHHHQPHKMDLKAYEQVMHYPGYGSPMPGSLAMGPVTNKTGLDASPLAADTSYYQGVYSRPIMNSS
Chain of Retinoic acid receptor alpha (Homo sapiens) (P10276 whole entry, looked up): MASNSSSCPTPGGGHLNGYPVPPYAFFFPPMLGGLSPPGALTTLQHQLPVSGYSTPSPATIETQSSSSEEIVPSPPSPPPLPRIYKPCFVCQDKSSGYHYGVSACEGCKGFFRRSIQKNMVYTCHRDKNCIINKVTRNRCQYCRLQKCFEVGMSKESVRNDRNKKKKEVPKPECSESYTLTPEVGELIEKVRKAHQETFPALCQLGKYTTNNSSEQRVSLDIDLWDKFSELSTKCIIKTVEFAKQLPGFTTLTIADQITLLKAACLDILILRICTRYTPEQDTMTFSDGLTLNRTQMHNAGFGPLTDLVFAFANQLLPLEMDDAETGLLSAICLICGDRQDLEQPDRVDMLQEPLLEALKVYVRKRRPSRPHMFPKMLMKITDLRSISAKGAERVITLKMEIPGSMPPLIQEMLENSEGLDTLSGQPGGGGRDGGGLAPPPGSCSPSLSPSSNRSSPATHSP

CC(C)=CCO
not listed: [17] | [18] | [19] | [20]
inactive: all other assays above

COc1ccc(NC(=O)CC(C)=O)cc1
not listed: [8] | [12] | [20]
inactive: all other assays above

CCC(=O)/C=C/C1C(C)=CCCC1(C)C (stereo not drawn)
not listed: [12] | [14] | [17] | [18]
inactive: all other assays above

COc1ccc(Cl)cc1C
active: [5] 36.9 µM
not listed: [12] | [17] | [18]
inactive: all other assays above

COc1cc2ncnc(Nc3cccc(Cl)c3)c2cc1OC
active: [7] 5.09 µM | [11] 19.5 µM
not listed: [8] | [17]
inactive: all other assays above

CC(=O)Nc1ccc(CC(=O)O)cc1
not listed: [17] | [18]
inactive: all other assays above

CNC[C@H](O)c1cccc(O)c1
not listed: [8] | [12] | [17]
inactive: all other assays above

CC(C)=CCC[C@H](C)CC=O
not listed: [12] | [13] | [17] | [18]
inactive: all other assays above

CC(CCO)CCc1ccccc1 (stereo not drawn)
active: [12] 24.2 µM
not listed: [13] | [17] | [18]
inactive: all other assays above

CN1Cc2c(N)cccc2C(c2ccccc2)C1 (stereo not drawn)
active: [5] 59.1 µM
not listed: [8] | [12]
inactive: all other assays above

C=C(C)C(=O)O
not listed: [8] | [14] | [17]
inactive: all other assays above

CCCCCCCCCCCCCC(=O)O
not listed: [8] | [17] | [20]
inactive: all other assays above

O=C(O)c1snc(Cl)c1Cl
active: [1] 155 µM | [4] 100 µM | [5] 14.5 µM | [6] 100 µM | [11] 164 µM
not listed: [8] | [12] | [14] | [17]
inactive: all other assays above

CC1(C)[C@H]2CC[C@]1(C)[C@H](O)C2
not listed: [12] | [17] | [18]
inactive: all other assays above

CCCCCCCCCCCCCCCC(=O)O
not listed: [8] | [12] | [13] | [17] | [20]
inactive: all other assays above

C=C(C)C(=O)OCc1ccccc1
not listed: [8] | [13] | [14] | [17]
inactive: all other assays above

C=C[C@@H](C)CCC=C(C)C
not listed: [7] | [12] | [13] | [17] | [19]
inactive: all other assays above

Reference: PubChem BioAssay (EPA / NIEHS)
